# Calls of active or inactive are those of the source. The rule behind the calls is not given here.
# Target: Pantothenate synthetase (Mycobacterium tuberculosis (strain ATCC 25618 / H37Rv)) (UniProt P9WIL5)
# Assay: Recombinant Mtb pantothenate synthetase (PanC) inhibitors, coupled enzyme, confirmatory (AID 375);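 note: 0% = full reaction with vehicle and 100% = no enzyme background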
# Conditions: coupled enzyme assay; at 10 µM, active compounds read high
# Chain of Pantothenate synthetase (Mycobacterium tuberculosis (strain ATCC 25618 / H37Rv)) (P9WIL5 whole entry, looked up): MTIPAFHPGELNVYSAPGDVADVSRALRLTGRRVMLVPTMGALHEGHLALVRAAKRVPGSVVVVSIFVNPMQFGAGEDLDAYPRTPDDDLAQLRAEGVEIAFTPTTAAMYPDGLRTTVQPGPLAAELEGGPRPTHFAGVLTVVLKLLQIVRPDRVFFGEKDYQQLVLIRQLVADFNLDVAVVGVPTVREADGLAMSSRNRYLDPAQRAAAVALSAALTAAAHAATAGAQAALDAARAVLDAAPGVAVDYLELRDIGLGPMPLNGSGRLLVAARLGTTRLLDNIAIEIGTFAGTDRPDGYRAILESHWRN
row,SMILES,inhibition
1,COc1ccc(N2CCN(C(c3cccs3)c3nnnn3C3CCCC3)CC2)cc1 (stereo not given),6% (inactive)
2,Cn1c(=O)n(C)c2cc(NC(=O)C(F)(F)F)ccc21,0% (inactive)
3,O=C(CCC(=O)c1cccs1)NCc1ccccc1,0% (inactive)
4,COc1ccc(/C(O)=C2/C(=O)C(=O)N(CCN(C)C)C2c2ccccn2)cc1OC (stereo not given),0% (inactive)
5,Cc1c(Cl)cccc1Nc1ccccc1C(=O)O,1% (inactive)
6,CCOc1ccc(C2CC(c3cccc(C)c3)n3ncnc3N2)cc1 (stereo not given),0% (inactive)
7,COc1cc2c(=O)nc3n(c2cc1OC)C(c1ccccc1)N=C(N)N3 (stereo not given),0% (inactive)
8,Cc1cccc(OCC(=O)Nc2ccccc2N2CCN(C(=O)C(C)C)CC2)c1C,5% (inactive)
9,Cc1ccccc1CN1CCN(CC(=O)NCc2ccco2)C1=O,0% (inactive)
10,CC1CN(CC(O)COc2ccccc2C(C)(C)C)CC(C)O1 (stereo not given),0% (inactive)
11,O=C(Cn1ccc2ccccc2c1=O)Nc1ccc2c(c1)OCO2,6% (inactive)
12,COc1ccccc1NC(=O)CSc1nnc(Cn2nnc(-c3ccccc3)n2)n1-c1ccccc1,0% (inactive)
13,CN(C)S(=O)(=O)c1ccc(C(=O)N2CCCC2c2nc3ccccc3s2)cc1 (stereo not given),0% (inactive)
14,Cc1ccc(C(=O)Nc2ccc3c(c2)OCO3)cc1S(=O)(=O)N1CCCC1,0% (inactive)
15,CCN(CC)S(=O)(=O)c1ccc2oc(C(=O)N3CCOCC3)c(C)c2c1,0% (inactive)
16,COc1ccccc1-c1noc(-c2ccco2)n1,6% (inactive)
17,O=C(CSc1nnnn1C1CCCCC1)N1CCc2ccccc21,0% (inactive)
18,COc1cccc(C(=O)Nc2c(C(N)=O)oc3ccccc23)c1,0% (inactive)
19,Cc1ccc(OCc2nnc(SCC(=O)N3CCOCC3)n2C)cc1,0% (inactive)
20,O=C(Nc1cc(C(F)(F)F)ccc1Cl)c1cc(C2CC2)on1,2% (inactive)

row,SMILES,inhibition
1,COc1ccc(NC(=O)Nc2ccc(C)cc2OC(F)F)cc1OC,3% (inactive)
2,COc1ccc(NC(=O)C2Cc3ccccc3C(=O)O2)cc1 (stereo not given),0% (inactive)
3,Cc1ccc(N2CC(C(=O)Nc3ccc4c(c3)OCO4)CC2=O)cc1 (stereo not given),6% (inactive)
4,CCCc1cc(=O)oc2cc(C)cc(OC(=O)c3ccco3)c12,0% (inactive)
5,Cc1ccc(NC(=O)C2CCCN2C(=O)Oc2ccccc2)cc1 (stereo not given),1% (inactive)
6,O=C(O)C1CC=CCC1C(=O)Nc1cc(Cl)ccc1Cl (stereo not given),1% (inactive)
7,COc1ccc(NC(=O)C(C)NS(=O)(=O)c2ccccc2)cc1Cl (stereo not given),10% (inactive)
8,Cn1c(CCCNC(=O)c2ccccc2)nc2ccccc21,2% (inactive)
9,O=c1c2cnn(-c3ccccc3)c2ncn1/N=C/c1ccncc1,5% (inactive)
10,O=C(O)c1cc(O)c2c(c1)C(=O)c1cccc(O)c1C2=O,9% (inactive)
11,Clc1cc2c(c(Cn3cnc4ccccc43)c1)OCOC2,0% (inactive)
12,O=C(NCC1CCCO1)C1CCCN(S(=O)(=O)c2cccc3nsnc23)C1 (stereo not given),4% (inactive)
13,O=C(CCCCn1c(=O)c2ccccc2n(Cc2ccc(Cl)cc2)c1=O)NCc1ccco1,0% (inactive)
14,c1ccc(-c2nn3c(Cn4nnc5ccccc54)nnc3s2)nc1,0% (inactive)
15,CCN(CC)CCCNC(=O)c1nn(-c2ccc(OC)cc2OC)c(=O)c2ccccc12,0% (inactive)
16,CC(C)C1N=C2c3ccccc3N=C(SCc3cc(=O)n4ccccc4n3)N2C1=O (stereo not given),6% (inactive)
17,O=C(NCc1cccs1)C1CC(c2ccccc2O)=NO1 (stereo not given),5% (inactive)
18,CCOC(=O)N1CCN(C(=O)CSc2nnc(-c3cc(OC)cc(OC)c3)o2)CC1,0% (inactive)
19,CC(C)CNS(=O)(=O)c1ccc(OCC(=O)Nc2ccc3c(c2)OCO3)c(Cl)c1,6% (inactive)
20,O=C(Nc1cc(Cl)ccc1Cl)c1noc2c1CCCC2,2% (inactive)

# From PubChem BioAssay
